Format in all cases: functional
The target of experiment [1] is Solute carrier family 2, facilitated glucose transporter member 1 (Homo sapiens) (UniProt P11166). Put plainly: ST_JUDE_LEISH: Cytotoxicity at 2uM final concentration against transgenic Leishmania Mexicana promastigotes LmGLUT1 that are glucose transport deficient and complemented with the human glucose transporter GLUT1. Activity is measured by DNA content using SYBR green in vitro.

The target of experiment [2] is Hexose transporter 1 (Plasmodium falciparum) (UniProt O97467). Put plainly: ST_JUDE_LEISH: Cytotoxicity at 2uM final concentration against transgenic Leishmania Mexicana promastigotes LmPfHT that are glucose transport deficient and complemented with the Plasmodium falciparum hexose transporter. Activity is measured by DNA content using SYBR green in vitro.
Experiment [3] deals with Glucose transporter (Leishmania mexicana) (UniProt O61059). Put plainly: ST_JUDE_LEISH: Cytotoxicity at 2uM final concentration against transgenic Leishmania Mexicana promastigotes LmGT2 that are glucose transport deficient and complemented with the L. Mexicana glucose transporter 2. Activity is measured by DNA content using SYBR green in vitro.

The structures appear in SMILES notation.

Solute carrier family 2, facilitated glucose transporter member 1 (Homo sapiens), sequence (P11166 whole entry): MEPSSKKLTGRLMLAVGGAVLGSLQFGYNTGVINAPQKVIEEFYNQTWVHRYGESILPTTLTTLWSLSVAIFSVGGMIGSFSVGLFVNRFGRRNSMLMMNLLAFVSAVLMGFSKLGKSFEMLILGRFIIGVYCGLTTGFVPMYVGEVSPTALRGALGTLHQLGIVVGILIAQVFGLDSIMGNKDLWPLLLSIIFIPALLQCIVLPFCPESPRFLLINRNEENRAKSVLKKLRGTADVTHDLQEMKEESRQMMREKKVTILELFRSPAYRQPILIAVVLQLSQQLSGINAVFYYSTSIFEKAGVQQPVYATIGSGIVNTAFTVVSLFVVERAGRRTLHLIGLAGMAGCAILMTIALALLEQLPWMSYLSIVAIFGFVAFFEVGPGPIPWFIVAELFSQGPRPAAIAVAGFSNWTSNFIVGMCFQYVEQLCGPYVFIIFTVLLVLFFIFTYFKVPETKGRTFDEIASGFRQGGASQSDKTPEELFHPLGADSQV

For the molecule `CC(=O)Nc1ccc(CCNC(C)Cc2ccc(C(=O)Nc3ccc(CC(C)NCCc4cccc(Cl)c4)cc3)cc2)cc1` (stereo not drawn), the results for the inhibition in experiment [1], in experiment [2] and in experiment [3] were 2.17%, -1.77% and 0.98%, respectively.
With `CN1CCC(N2CCN(C(=O)c3cccc(-c4cccc(-c5nc6ccccc6[nH]5)c4)c3)CC2)CC1`, the inhibition (usually the drop in the measured response relative to a control, in per cent) in experiment [1] was found to be 0.86%; in experiment [2], 2.54%; in experiment [3], 2.11%.
The like results for `Cc1ccc(NC(=O)c2cccc(CN3CCCN(Cc4cccc(O)c4)CC3)c2)cc1F` were, in that order, 7.48%, 8.09% and 1.34%.
For the molecule `CCCCOC(=O)NCCCC[C@H](NC(=O)OC(C)(C)C)C(=O)N[C@H](C(=O)OC(c1ccccc1)c1ccccc1)[C@H]1O[C@@H](n2ccc(=O)[nH]c2=O)[C@@H]2OC(C)(C)O[C@@H]21`, the figures for the inhibition in experiment [1], in experiment [2] and in experiment [3] were 0.88%, 0.71% and 0.44%, respectively.
Consider `CC(O)CNc1nc2ccccc2n1CC(=O)Nc1cccc(C(=O)Nc2cccc(C(F)(F)F)c2)c1` (stereo not drawn), for which the inhibition turned out to be 1.41% in experiment [1], 1.81% in experiment [2] and 4.48% in experiment [3].
Take `COc1ccc(Nc2ncc(OC)c(Nc3ccccc3C(N)=O)n2)cc1N1CCN(C)CC1`: the inhibition in experiment [1] is 17.6%; in experiment [2], 21.9%; in experiment [3], 7.83%.
The like results for `CCCCCCNC(=O)C1Cc2c([nH]c3ccc(C)cc23)C2(CCN(CCc3ccccc3)CC2)N1` (stereo not drawn) were, in that order, 0.36%, 1.61% and 3.44%.
The like results for `O=C(/C=C/c1ccc(Cl)c(Cl)c1)NCCCCCN1CCC(NC(=S)Nc2ccc(F)cc2F)CC1` were, in that order, 16.5%, 14.9% and 14.5%.
The like results for `O=C(Nc1ccc(N2CCCN(Cc3cccc(F)c3)CC2)cc1)c1ccccc1` were, in that order, 0.26%, -0.73% and -0.78%.
For `CCC(=O)Nc1cc(=O)[nH]c2nc(-c3ccc(Cl)cc3)nn12`, the inhibition was -1.32% in experiment [1], -2.09% in experiment [2] and -2.81% in experiment [3].
On to `Cc1ccc(-c2cc3nc4c(c(NCCCn5ccnc5)n3n2)CCC4)cc1`, for which the results for the inhibition in experiment [1], in experiment [2] and in experiment [3] were 2.77%, 1.6% and 0.92%, respectively.

(Values after ChEMBL document CHEMBL3433997, “St. Jude Leishmania screening dataset” (2016).)
